From PubChem BioAssay
Active and inactive are the calls of the source. Unless noted, the rule behind the calls is not given here.

Experiments:
[1] = HepG2 liver cancer cell viability effects, profiling panel, resazurin fluorescence, 24 h, PK04 Diversity Set (AID 1172); details: higher = more signal
[2] = basal S. cerevisiae growth modulation, no modifier, primary screen, OD600, strain BY4716, 24 h, basal condition (AID 1173); details: OD600, 24 h, higher = more signal, called active from +8 up or from −8 down
[3] = MM1S myeloma cell viability, profiling panel, resazurin fluorescence, basal, 24 h, PK04 Diversity Set (AID 1174); details: higher = more signal, called active from +8 up or from −8 down;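 note: MM1S multiple myeloma cell line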
[4] = molecular target: Dihydroorotate dehydrogenase (quinone), mitochondrial (Plasmodium falciparum (isolate 3D7)) (UniProt Q08210); assay: PfDHODH enzyme inhibitors, primary screen, biochemical, C-terminal His tag, absorbance 600 nm (AID 1175); details: DCIP absorbance 600 nm, higher = more signal, called active from +8 up or from −8 down;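 note: recombinant parasite enzyme with a five histidine tag at its C terminus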
[5] = P. aeruginosa biofilm formation inhibitors, primary screen, strain PAO1, LB-PBS medium, absorbance 600 nm (AID 1176); details: P. aeruginosa PAO1 growth/biofilm, A600, 12 h; higher = more signal
[6] = S. cerevisiae RM11-1a growth modifiers, primary screen, strain RM11-1a, OD600, basal, 24 h (AID 1177); details: OD600, 24 h, higher = more signal, called active from +8 up or from −8 down;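 note: cultures grown under basal conditions with no added stressor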
[7] = E. coli acrAB mutant growth effects, primary screen, E. coli filamentation inducers, strain DRC39, OD650, 24 h (AID 1178); details: higher = more signal, called active from +8 up or from −8 down;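 note: growth measured as culture turbidity by optical density at 650 nm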
[8] = E. coli acrAB mutant growth effects, primary screen, E. coli filamentation inducers, strain DRC39, OD650, 48 h (AID 1179);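 note: screen aims at cell division blockers that make cells filament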; details: E. coli DRC39 delta-acrAB growth, higher = more signal, called active from +8 up or from −8 down
[9] = RPMI8226 myeloma cell viability, profiling panel, resazurin fluorescence, basal, 24 h, PK04 Diversity Set (AID 1180); details: higher = more signal;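 note: RPMI8826 multiple myeloma cell line at 5000 cells per well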
[10] = molecular target: E3 ubiquitin-protein ligase XIAP (Homo sapiens) (UniProt P98170); assay: XIAP binders, primary screen, biophysical, small-molecule microarray, fluorescence 635 nm (AID 1181); details: small-molecule microarray binding, higher = more signal;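 note: score merges 667 nm emission and signal to noise over triplicate slides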
[11] = tested on: XIP peptide (Xip251-270) binding; assay: small-molecule binders of XIP peptide, primary screen, biochemical, small-molecule microarray, fluorescence 635/667 nm, 0.1 µg/mL protein (AID 1182); details: fluorescent protein binding, 635 nm, higher = more signal, called active from +8 up or from −8 down
[12] = tested on: XIP peptide (Xip251-270); assay: small-molecule binders of XIP peptide, primary screen, biochemical, small-molecule microarray, fluorescence 635/667 nm, 0.5 µg/mL protein (AID 1183); details: small-molecule microarray binding, fluorescence 635 nm; higher = more signal
[13] = Plasmodium falciparum growth inhibition, primary screen, strain 3D7, DAPI fluorescence, 100 nL (AID 1184);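 note: parasites grown inside human red blood cells in medium with human serum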; details: P. falciparum 3D7 growth, 3 d, higher = more signal
[14] = molecular target: Homeobox protein Hox-A13 (Mus musculus) (UniProt Q62424); assay: inhibitors of HoxA13-DNA binding, primary screen, biochemical, fluorescence polarization, labeled oligonucleotide (AID 1185); details: 15 min, higher = more signal, called active from +8 up or from −8 down
[15] = inhibitors of hydroxyurea-induced Chk1 phosphorylation, primary screen, imaging, HeLa, phospho-Chk1 antibody, percent positive cells (AID 1186); details: hydroxyurea-induced phospho-Chk1 immunofluorescence imaging, higher = more signal
[16] = inhibitors of hydroxyurea-induced Chk1 phosphorylation, primary screen, imaging, HeLa, phospho-Chk1 nuclear intensity (AID 1187); details: hydroxyurea-induced phospho-Chk1 immunofluorescence imaging, higher = more signal

Sequence of E3 ubiquitin-protein ligase XIAP (Homo sapiens) (P98170 whole entry, looked up): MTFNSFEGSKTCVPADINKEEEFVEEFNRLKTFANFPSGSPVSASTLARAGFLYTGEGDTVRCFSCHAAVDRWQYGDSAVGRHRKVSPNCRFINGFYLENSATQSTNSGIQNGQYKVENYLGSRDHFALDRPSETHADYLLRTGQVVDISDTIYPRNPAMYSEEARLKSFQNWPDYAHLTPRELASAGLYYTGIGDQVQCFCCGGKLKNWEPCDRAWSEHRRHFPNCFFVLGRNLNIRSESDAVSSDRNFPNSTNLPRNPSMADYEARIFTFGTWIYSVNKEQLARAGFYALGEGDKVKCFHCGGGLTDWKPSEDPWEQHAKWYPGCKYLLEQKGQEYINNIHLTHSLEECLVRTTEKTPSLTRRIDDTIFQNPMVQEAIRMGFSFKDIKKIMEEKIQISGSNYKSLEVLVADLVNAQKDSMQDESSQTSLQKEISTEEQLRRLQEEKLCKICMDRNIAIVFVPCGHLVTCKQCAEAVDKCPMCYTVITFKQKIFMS
Sequence of Dihydroorotate dehydrogenase (quinone), mitochondrial (Plasmodium falciparum (isolate 3D7)) (Q08210 whole entry, looked up): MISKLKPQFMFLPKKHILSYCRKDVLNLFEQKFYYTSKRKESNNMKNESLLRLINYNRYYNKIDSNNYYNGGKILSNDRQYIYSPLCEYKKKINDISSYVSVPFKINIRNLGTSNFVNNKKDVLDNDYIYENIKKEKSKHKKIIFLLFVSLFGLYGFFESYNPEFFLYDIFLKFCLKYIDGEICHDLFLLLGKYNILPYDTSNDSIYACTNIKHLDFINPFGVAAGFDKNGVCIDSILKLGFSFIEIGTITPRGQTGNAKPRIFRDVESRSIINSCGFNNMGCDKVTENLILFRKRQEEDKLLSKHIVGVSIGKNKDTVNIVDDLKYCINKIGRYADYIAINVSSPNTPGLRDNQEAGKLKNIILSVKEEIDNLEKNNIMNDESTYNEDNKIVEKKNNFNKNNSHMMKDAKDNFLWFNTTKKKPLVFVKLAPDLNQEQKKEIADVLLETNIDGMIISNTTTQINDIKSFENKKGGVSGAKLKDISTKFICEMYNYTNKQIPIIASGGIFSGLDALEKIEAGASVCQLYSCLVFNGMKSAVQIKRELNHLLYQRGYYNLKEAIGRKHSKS
Sequence of Homeobox protein Hox-A13 (Mus musculus) (Q62424 whole entry, looked up): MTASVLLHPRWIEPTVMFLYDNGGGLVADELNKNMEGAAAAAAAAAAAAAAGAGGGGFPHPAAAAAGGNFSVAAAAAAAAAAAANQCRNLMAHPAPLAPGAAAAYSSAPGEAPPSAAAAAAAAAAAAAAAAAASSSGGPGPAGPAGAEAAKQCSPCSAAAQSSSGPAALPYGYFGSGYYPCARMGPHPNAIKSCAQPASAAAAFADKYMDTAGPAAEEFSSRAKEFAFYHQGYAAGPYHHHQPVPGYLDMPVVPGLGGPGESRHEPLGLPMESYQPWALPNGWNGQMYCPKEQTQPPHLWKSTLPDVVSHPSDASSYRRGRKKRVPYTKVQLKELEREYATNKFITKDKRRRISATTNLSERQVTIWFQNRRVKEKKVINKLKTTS

Structure (SMILES) | z-score [1] | z-score [2] | z-score [3] | composite z-score [4] | z-score [5] | z-score [6] | z-score [7] | z-score [8] | z-score [9] | composite z-score [10] | composite z-score [11] | composite z-score [12] | z-score [13] | z-score [14] | z-score [15] | z-score [16]
C=CCOC(=O)[C@H]1[C@@H]2C(=O)O[C@@H](c3ccccc3)[C@@H](c3ccccc3)N2[C@@H](c2ccc(OCCOC(=O)[C@H]3C[C@H]4C(=O)N[C@@H](Cc5ccccc5)C(=O)N4[C@H]3c3cccc(OCCO)c3)cc2)[C@]12C(=O)Nc1ccc(I)cc12 | 0.169 | 1.42 (inactive) | -0.446 (inactive) | 0.64 (inactive) | 2.17 (inactive) | 1.04 (inactive) | -0.0281 (inactive) | 0.0436 (inactive) | 0.0282 | -0.105 | 0.893 (inactive) | 0.464 | -1.65 | 0.643 (inactive) | 0.27 (inactive) | -0.0401 (inactive)
COc1ccc([Si](C)(C)[C@@H]2[C@@H](CC(=O)N3CCC[C@H]3CO)O[C@]3(C(=O)N(Cc4ccc(N5C(=O)c6cccc7cccc5c67)cc4)c4ccccc43)[C@H]2C)cc1 | -2.57 | 0.165 (inactive) | -2.82 (inactive) | -0.0108 (inactive) | -0.012 (inactive) | 1.36 (inactive) | 0.3 (inactive) | -0.138 (inactive) | -4.75 | -0.0386 | 0.353 (inactive) | 0.792 | -2.09 | -3.19 (inactive) | 0.48 (inactive) | 0.451 (inactive)
CC(C)(C)N1CC=CC23O[C@@H]4C=CCOC(=O)[C@@H]4[C@H]2C(=O)N(CCCO)[C@@H]3C1=O (some centres undefined) | -0.922 | 0.114 (inactive) | -1.27 (inactive) | -0.257 (inactive) | -0.317 (inactive) | 0.297 (inactive) | -1.04 (inactive) | -0.955 (inactive) | -0.808 | 0.55 | -0.466 (inactive) | -0.825 | -1.87 | -3.12 (inactive) | -0.263 (inactive) | -0.327 (inactive)
[N-]=[N+]=NCc1ccccc1C[C@@]1(C(N)=O)N=C(c2ccc(OCCCO)cc2)O[C@@H]1c1ccccc1CN=[N+]=[N-] | 0.717 | -1.43 (inactive) | -0.833 (inactive) | -11.6 (active) | 0.261 (inactive) | 0.835 (inactive) | 0.178 (inactive) | 0.041 (inactive) | 0.0178 | 0.0049 | 0.145 (inactive) | 0.0228 | -1.91 | -1.91 (inactive) | -0.228 (inactive) | -0.347 (inactive)
C=CCN1C(=O)[C@@]2(O[C@@H](CCn3cc([C@H](O)c4ccccc4)nn3)[C@H]([Si](C)(C)c3ccc(OC)cc3)[C@H]2C)c2ccccc21 | -0.986 | 0.117 (inactive) | -1.83 (inactive) | -0.198 (inactive) | 0.626 (inactive) | 0.93 (inactive) | -0.599 (inactive) | -0.857 (inactive) | -1.97 | 0.144 | -0.0466 (inactive) | 0.857 | -0.99 | -5.69 (inactive) | -0.763 (inactive) | -1.51 (inactive)
CCOC(=O)C1=C[C@@H](c2ccccc2)N(S(=O)(=O)c2ccc(C)cc2)[C@H]1c1cccc(Cl)c1 | -0.663 | 1.7 (inactive) | -0.848 (inactive) | -0.184 (inactive) | -0.169 (inactive) | 2.1 (inactive) | -0.823 (inactive) | -0.777 (inactive) | -1.64 | -0.221 | 0.526 (inactive) | 0.803 | -2.03 | 0.587 (inactive) | 0.289 (inactive) | 0.284 (inactive)
CC1CC/C=C\[C@H]2OC34C=CCN(c5ccc6ccccc6c5)C(=O)[C@H]3N(C(CO)C(C)C)C(=O)[C@@H]4C2C(=O)O1 (some centres undefined) | -0.452 | -0.0979 (inactive) | -0.241 (inactive) | -2.17 (inactive) | -0.332 (inactive) | -0.319 (inactive) | 0.0932 (inactive) | 0.154 (inactive) | -0.315 | 0.558 | 0.17 (inactive) | -0.0558 | -0.571 | -6.57 (inactive) | 0.174 (inactive) | 0.604 (inactive)
COc1ccccc1CN1C(=O)c2ccccc2[C@](Cc2ccccc2I)(C(=O)NC(C)C)[C@@H]1c1ccc(CO)cc1 | 0.985 | -0.601 (inactive) | -0.577 (inactive) | -2.47 (inactive) | -0.379 (inactive) | 0.862 (inactive) | 1.05 (inactive) | 1.01 (inactive) | -0.305 | -0.253 | 0.265 (inactive) | 0.585 | -1.95 | -3.59 (inactive) | -0.316 (inactive) | -0.471 (inactive)
O=C1O[C@@H](c2ccccc2)[C@@H](c2ccccc2)N2[C@@H](c3ccccc3OCCO)[C@]3(C(=O)Nc4ccc(C#CC5=CCCCC5)cc43)[C@@H](C(=O)NC[C@H](O)c3ccccc3)[C@H]12 | -1.33 | 0.961 (inactive) | -7.07 (inactive) | 0.578 (inactive) | 0.787 (inactive) | 0.979 (inactive) | -0.0029 (inactive) | -0.208 (inactive) | -5.79 | -0.16 | 0.409 (inactive) | 0.0598 | -1.7 | 1.62 (inactive) | -0.336 (inactive) | -0.415 (inactive)
